Compounds without any hit were thinned out: in the full panel of roughly 79,000, 15% have a hit. Values without a mark were called inactive. Calls of active or inactive are those of the source. Cut-off read from the data, not from the text of the source: active = growth inhibition above about 70%; inactive = the rest. Where a SMILES comes first, the peptide text is derived from it. The star is where a group is joined. ONp = O=[N+]([O-])c1ccc(O*)cc1; Tos = Cc1ccc(S(=O)(=O)*)cc1
Test: NCI Yeast Anticancer Drug Screen. Data for the sgs1 mgt1 strain (AID 161);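 note: 0% = growth of cultures given vehicle only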
Settings: S. cerevisiae sgs1 mgt1 strain, at 50.0 µM, stronger effect = higher value
Summary of the method: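 Genetically altered yeast, compound exposure, growth inhibition relative to vehicle.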

SMILES | growth inhibition
Cc1cc(=O)oc2nc(-c3ccccc3)[nH]c(=O)c12 | 3.2%
O=C(Nc1cccc([N+](=O)[O-])c1)Nc1ccccc1F | 14.1%
COc1cc(C2c3c(cc(OC)c(O)c3OC)C=C(C(=O)O)C2CO)cc(OC)c1O (stereo not given) | -2.95%
Cc1cc(C(=O)O)ccc1C(=O)O | -1.95%
COc1ccc(CC2OCCC3c4ccccc4NC23)cc1OC (stereo not given) | 0.7%
CC(=O)C1=CCC2[C@H]3CC=C4C[C@H](O)CC[C@@]4(C)C3CC[C@@]12C (stereo not given in full) | 49.8%
CC(=O)C(C)(C)O | 48.8%
CCc1nnc2n1N=C(c1ccc(-c3ccccc3)cc1)CS2 | 3.3%
CC(C)CC(N)C(=O)NC(Cc1c[nH]c2ccccc12)C(N)=O (stereo not given) | 18.1%
C=C1CCC2C(C)(CO)C(O)CCC2(C)C1CCC1=CCOC1=O (stereo not given) | -3.2%
Brc1ccccc1-c1nnc(-c2cccc3ccccc23)o1 | -15.3%
O=C1c2ccc([N+](=O)[O-])cc2C(=O)N1CCBr | 16.6%
OCc1ccccc1CC(O)c1ccccc1 (stereo not given) | -20.2%
O=C(Nc1ccc2ccccc2c1)C1CC1 | -9.15%
C(=C/c1ccccc1)/CNCCNC/C=C/c1ccccc1 | 40.8%
Cc1ccc(S(=O)(=O)NCC(=O)NCC(=O)Oc2ccc([N+](=O)[O-])cc2)cc1 (Tos-Gly-Gly-ONp) | 42.2%
Cc1cn(C2CC(O)C(CO)O2)c(=O)nc1NC1CCCCCCCCCCC1 (stereo not given) | 10.1%
O=C1c2cc3c(cc2CC12Cc1cc4c(cc1C2)CCC4)CCC3 | -8%
C/C(CC(=O)Nc1ccc(Cc2ccc(Cl)cc2)cc1)=N/Nc1ccc([N+](=O)[O-])cc1[N+](=O)[O-] | 31.4%
CC1OC(O[C@@H]2OC=C(C=O)[C@@]3(O)CC[C@H](C)[C@@H]23)C(O)C(O)C1O (stereo not given in full) | 9.1%

SMILES | growth inhibition
COc1cc2c3cc1Oc1c(O)c(OC)cc4c1C(Cc1ccc(O)c(c1)Oc1ccc(cc1)CC3N(C)CC2)N(C)CC4 (stereo not given) | -33.6%
CCc1ccc(/C(C#N)=C/c2ccccc2Cl)cc1 | 26.4%
Cc1cc(O)c(C=NC(=S)c2ccccc2)c(=O)o1 | 10.2%
c1ccc2c(CN3CCCCC3)cccc2c1 | -4.05%
O=C(CN1CCCCC1)NC(=O)N/N=C\c1ccco1 | 6.1%
O=C(COCC(=O)N/N=C/c1ccc(O)cc1)N/N=C/c1ccc(O)cc1 | 31.8%
Nc1ccc(S(=O)(=O)N/N=C/c2ccccc2)cc1 | 12.1%
CCCNS(=O)(=O)c1nc2ccccc2s1 | -5.6%
CC(O)CCCCC(O)CCC[C@H](O)[C@H]1CCC([C@H]2CCC([C@@H](O)CCCCCCCCCCCCC3=C[C@H](C)OC3=O)O2)O1 (stereo not given in full) | 71.2% (active)
Cc1cc(OCc2nnc3n2S(=O)(=O)c2ccccc2N3C)ccc1Cl | -21.8%
Cc1c(Cl)ccc2c1NC(=O)C2(O)C1Cc2ccccc2C1=O (stereo not given) | 37.5%
C(=C\c1ccc2ccccc2c1)/c1ccc2ccccc2c1 | 16.6%
CC(C)=NNC(=O)c1ccccc1CC(O)(c1ccccc1)c1ccccc1 | 10.2%
CCOC(=O)Cc1nc(Cl)c2c(C)c(C)sc2n1 | 6.9%
CN(C)CCCNc1ccc2nnn3c4ccc(O)cc4c(=O)c1c23 | 0.9%
CCCCSc1nc(NCC)nc(NCC)n1 | 67%
Nc1nc(N)c(N)c(Nc2ccc(Cl)cc2)n1 | 9%
CCOc1ccc(NC(C)=O)c([N+](=O)[O-])c1 | 21%
CCOC(=O)CCC(C(=O)OCC)C(C)C(=O)OCC (stereo not given) | -25.8%
CCOCCOC(=O)Nc1ccc(C)c(NC(=O)OCCOCC)c1 | 8.65%
